# Methyltransferases: Primary Screen for Target Class Profiling of Small Molecule Inhibitors of Methyltransferases | actives 3.9% (n = 25,000) | calls only at 40 µM | AID 1745853, 2022 | purified enzyme, MTase-Glo SAH luminescence; hits give low values; call rule not given here
#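 Each enzyme was assayed with SAM and its substrate. SAH formation detected by MTase-Glo luminescence; single-point 40 uM screen[…].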
# Numbers without * were called inactive; i = inactive; + = active, no number. This is one part of a sample in which hits are shown more often than they occur. On the % scale 0 is the no-effect control and ±100 the full control effect.
SMILES,Methyltransferases
Cc1ccc(C)c(N2CCN(C(=O)c3ccc4c(=O)[nH]c5c(C(=O)NC(C)C)sc(=S)n5c4c3)CC2)c1,+
CN1CCN(CCOc2cc(OC3CCOCC3)c3c(Nc4c(Cl)ccc5c4OCO5)ncnc3c2)CC1,+
Cc1ccccc1N1C(=O)c2cc(C(C)(C)C)nn2CC1(C)C(=O)NC1CCCCC1 (configuration not stated),i
COc1cc(NC(=O)c2ccccn2)ccc1Cl,i
Cc1ccc(CN2CCN(Cc3ccc(=O)n(C)c3)CC2)cc1,i
CCn1c(=O)n(CC)c2cc(S(=O)(=O)Nc3ccc(F)cc3)ccc21,i
COc1ccc(N2CCN(C(=O)c3ccc4c(=O)nc5c(-c6ccccc6F)n[nH]n5c4c3)CC2)cc1,i
O=S(=O)(c1ccccc1)c1nnn2c1nc(N1CCN(c3ccc(F)cc3)CC1)c1ccccc12,i
O=C(c1ccc2c(=O)nc3c(-c4ccc(Cl)cc4)n[nH]n3c2c1)N1CCN(c2ccccc2)CC1,i
CCC1C(=O)N(C)c2cnc(Nc3ccc(C(=O)NC4CCN(C)CC4)cc3OC)nc2N1C1CCCC1 (configuration not stated),+
Cc1cc2c(N3CCCC3)nc(N3CCCC3)nc2n1C,+
CCCC1c2ccc(C)n2CCN1C(=O)Nc1cccc(Cl)c1C (configuration not stated),i
COc1ccc(CN2C(=O)c3cc4ccc(OC)cc4n3CC2(C)C(=O)NC2CCCCC2)cc1 (configuration not stated),i
COCCCN1C(=O)c2cc(-c3ccc(C(C)C)cc3)nn2CC1(C)C(=O)NC1CCCCC1 (configuration not stated),i
Cc1cc2c(cc1S(=O)(=O)Nc1ccc(F)c(F)c1)n(C)c(=O)n2C,i
CCCNC(=O)C1CCc2ncc(-c3ccc(OC)cc3)n2C1 (configuration not stated),i
COc1ccc(-c2cc3n(n2)CC(C)(C(=O)NCc2ccccc2)N(c2ccccc2C)C3=O)cc1 (configuration not stated),i
O=C(Cn1ccc2cc(S(=O)(=O)N3CCCCC3)ccc21)N1CCN(c2ccccc2)CC1,i
COc1cc(F)ccc1-c1nccc2c(=O)cc(-c3cnn(C)c3)oc12,i
Cc1ccc(CN2CC(=O)N(Cc3ccc(Cl)cc3)c3ccccc3S2(=O)=O)cc1,i
COc1cccc(C(=O)Cn2nc3n(Cc4ccc(F)cc4)c(=O)c4ccccc4n3c2=O)c1,i
CCOC(=O)c1cc2n(n1)CC(C)(C(=O)NCc1ccccc1OC)N(c1ccc(CC)cc1)C2=O (configuration not stated),i
COc1ccc(NC(=O)N2CCCC(CN3CCC(C)CC3)CC2)cc1 (configuration not stated),i
CCc1cccc(N2C(=O)c3ccccc3CC2(C)C(=O)NCc2ccccc2C)c1 (configuration not stated),i
CC(=O)N1CC[C@H](c2nc3ccc(C#N)cc3[nH]2)C1,i
SMILES,Methyltransferases
Nc1nccc(Oc2ccc(NC(=O)c3c[nH]cc(-c4ccc(F)cc4)c3=O)cc2F)c1Cl,+
C=C1CC2OC(=O)C(COC)C2C(OC(=O)/C(C)=C\C)CC2(C)OC1=CC2=O (configuration not stated),i
Cn1c(=O)n(C)c2cc(CNCCNC(=O)c3nonc3N)ccc21,i
Cc1cccc(N2C(=O)c3cc(-c4ccccc4)nn3CC2(C)C(=O)NCc2ccccc2)c1C (configuration not stated),i
CCNC(=O)c1cc2n(n1)CC(C)(C(=O)NCc1ccc(F)cc1)N(C)C2=O (configuration not stated),i
O=C(Cn1ccc2cc(S(=O)(=O)N3CCCCC3)ccc21)NCc1ccccn1,i
Nc1nc2ccc(Cl)cc2c2nc(-c3ccco3)nn12,i
CC(C(=O)NCCc1ccc(Cl)cc1)n1ccc2cc(S(=O)(=O)N3CCCC3)ccc21 (configuration not stated),i
CCCSCCCN1C(=O)c2cc(-c3cccs3)nn2CC1(C)C(=O)NC1CCCCC1 (configuration not stated),i
CN1CCN(CCCN2c3ccccc3Sc3ccc(C(F)(F)F)cc32)CC1,+
O=C(c1ccc2c(=O)nc3c(-c4cccc(F)c4)n[nH]n3c2c1)N1CCN(c2ccccc2F)CC1,i
CC1(C)CCC(C)(C)c2cc([C@@H](O)C(=O)Nc3ccc(C(=O)O)cc3F)ccc21,i
COc1cnc(-c2ccc(Cn3c(CC(C)(C)C(=O)O)c(SC(C)(C)C)c4cc(OC[C@@H]5Cc6ccccc6N5C(C)=O)ccc43)cc2)nc1,+
CC(C)CCNC(=O)C1(C)Cn2c(cc3ccccc32)C(=O)N1C1CCN(Cc2ccccc2)CC1 (configuration not stated),i
Oc1cc2c(cc1O)C(c1ccccc1)CNCC2 (configuration not stated),+
Cc1cc(C)cc(-c2cnc3cc(Cl)c(-c4cccc(O)c4)cc3c2OCCCN)c1,+
CC(=O)Nc1cccc(-c2ccnc(-c3nnc(C)n3Cc3ccccc3)c2)c1,i
CN(CCN1C(=O)c2cc3sccc3n2CC1(C)C(=O)NC1CCCCC1)C1CCCCC1 (configuration not stated),i
CCOc1ccccc1CNC(=O)c1cc2n(n1)CC(C)(C(=O)NCCC(C)C)N(C)C2=O (configuration not stated),i
CCC(C(=O)NCc1cccc(F)c1)n1ccc2cc(S(=O)(=O)N3CCCCC3)ccc21 (configuration not stated),i
COc1cc(OC)cc(-c2nc(-c3ccc(S(=O)(=O)N4CCC(C)CC4)cc3)no2)c1,i
CC(C)N(C[C@H]1O[C@@H](n2cnc3c(N)ncnc32)[C@H](O)[C@@H]1O)C1CC(CCc2nc3ccc(C(C)(C)C)cc3[nH]2)C1 (some centres not stated),+
OCCN1CCN(CCCN2c3ccccc3Sc3ccc(Cl)cc32)CC1,i
Cc1ccc(CCNC(=O)CCn2ccc3cc(S(=O)(=O)N4CCCCC4)ccc32)cc1,i
CCOc1ccc(CN2C(=O)c3cc(-c4ccco4)nn3CC2(C)C(=O)NC2CCCCCC2)cc1 (configuration not stated),i
SMILES,Methyltransferases
Cc1cccc(Cn2nc3n(C(C)C)c(=O)c4ccc(C(=O)NC(C)C)cc4n3c2=O)c1,i
Cc1cc2nn(CC(=O)Nc3cccc(Cl)c3)c(=O)n2c(Nc2ccccc2C)n1,i
CCOC(=O)c1ccc2c(c1)[C@@H]1C=CC[C@@H]1[C@H](c1ccccc1OCc1ccccc1)N2,i
Cc1ccc2c(c1)C=Cc1cc(C)ccc1C2c1cn(Cc2ccc(C(=O)Nc3nn[nH]n3)o2)c(=O)[nH]c1=S,+
O=C1CN(Cc2cccc(F)c2)S(=O)(=O)c2ccccc2N1Cc1ccc(Cl)cc1,i
CC1CCCCC1NC(=O)C1(C)Cn2c(nc3ccccc32)C(=O)N1CCc1ccccc1 (configuration not stated),i
O=C(NC1CCCC1)c1ccc(OC2CCN(CCCC(F)(F)F)CC2)c(Cl)c1,i

# Screening results: PubChem BioAssay, National Center for Advancing Translational Sciences (NCATS)
